{"source": "PubChem BioAssay", "note": "Values joined by “and” are separate entries in the source; they are usually repeats but may differ in a detail not shown here. Equal values may be shown once.", "data": [{"assay": "MELAS cybrid and Rieske KO viability enhancers – cell-based, MELAS cybrids, Rieske KO mouse fibroblasts, CellTiter-Glo, primary screen (AID 1508586);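 also: test concentration not given here; z relative to plate mean and SD of compound and empty wells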", "conditions": "Rieske KO mouse fibroblast survival, low glucose, CellTiter-Glo 72 h", "values": [{"compound": "Cc1cc2c(OCC(CNC(C)(C)C)OC(=O)c3ccccc3)cccc2[nH]1", "note": "(centres undefined)", "z-score": -1.26}, {"compound": "CC(CNC1CCCCC1)OC(=O)c1ccccc1", "note": "(centres undefined)", "z-score": -0.57}, {"compound": "C[C@]12CC[C@H]3[C@@H](CCC4=CC(=O)CC[C@@]43C)[C@@H]1CC[C@@H]2C(=O)CO", "z-score": 0.173}, {"compound": "CCc1cccc(CC)c1NC(=O)CN(CC(=O)O)CC(=O)O", "z-score": 0.0436}, {"compound": "CCC(C)(CN(C)C)OC(=O)c1ccccc1", "note": "(centres undefined)", "z-score": -0.277}, {"compound": "C/C(=C(\\CCOP(=O)(O)O)SC(=O)c1ccccc1)N(C=O)Cc1cnc(C)nc1N", "z-score": 0.46}, {"compound": "CC[N+](C)(CC)CCOC(=O)C1c2ccccc2Oc2ccccc21", "z-score": 0.177}, {"compound": "CN1CCN(CCCN2c3ccccc3Sc3ccc(S(=O)(=O)N(C)C)cc32)CC1", "z-score": 0.522}, {"compound": "OC(CCCN1CCCCC1)(c1ccccc1)c1ccccc1", "z-score": "-0.167 and -0.027"}, {"compound": "NS(=O)(=O)c1cc(C(=O)O)cc(N2CCCC2)c1Oc1ccccc1", "z-score": -0.69}, {"compound": "CN(CCCCCCCCCCN(C)C(=O)Oc1cccc([N+](C)(C)C)c1)C(=O)Oc1cccc([N+](C)(C)C)c1", "z-score": -0.227}, {"compound": "CC(C(=O)O)c1ccc(C(=O)c2ccccc2)s1", "note": "(centres undefined)", "z-score": -0.23}, {"compound": "CN1CCCN(C(c2ccccc2)c2ccc(Cl)cc2)CC1", "note": "(centres undefined)", "z-score": 0.377}, {"compound": "CCOC(=O)Nc1ccc2c(c1)N(C(=O)CCN1CCOCC1)c1ccccc1S2", "z-score": 0.145}, {"compound": "COc1ccc(-c2cc(=S)ss2)cc1", "z-score": "0.201 and 0.472"}, {"compound": "CN1CCN(C2=Nc3ccccc3Sc3ccc(Cl)cc32)CC1", "z-score": 0.707}, {"compound": "CCCNC(C)C(=O)Nc1c(C)csc1C(=O)OC", "note": "(centres undefined)", "z-score": "-0.148 and -0.857"}, {"compound": "O=C(O)Cc1sc(-c2ccccc2)nc1-c1ccc(Cl)cc1", "z-score": "-0.115 and 0.182"}, {"compound": "NS(=O)(=O)c1cc2c(cc1Cl)NC(CC1CCCC1)NS2(=O)=O", "note": "(centres undefined)", "z-score": -0.891}, {"compound": "CN(C)CCn1nnnc1SCC1=C(C(=O)O)N2C(=O)[C@@H](NC(=O)Cc3csc(N)n3)[C@H]2SC1", "z-score": -0.0723}, {"compound": "CC(C)(C)C(=O)OCOC(=O)[C@@H]1N2C(=O)[C@@H](NC(=O)[C@H](N)c3ccccc3)[C@H]2SC1(C)C", "z-score": -0.251}, {"compound": "COCC(=O)Nc1c(I)c(C(=O)NCC(O)CO)c(I)c(C(=O)N(C)CC(O)CO)c1I", "note": "(centres undefined)", "z-score": -1.03}, {"compound": "Cc1c(-c2ccccc2)oc2c(C(=O)OCCN3CCCCC3)cccc2c1=O", "z-score": "-0.166 and -0.00233"}, {"compound": "CCCCN1C[C@H](O)[C@@H](O)[C@H](O)[C@H]1CO", "z-score": -0.247}, {"compound": "NC(=O)OCC(O)COc1ccc(Cl)cc1", "note": "(centres undefined)", "z-score": -0.0882}, {"compound": "CCCCc1cc2ccccc2c(OCCN(C)C)n1", "z-score": 0.0128}, {"compound": "C[N+]1(C)CCC(=C(c2ccccc2)c2ccccc2)CC1", "z-score": "-0.199 and -0.0737"}, {"compound": "CC(C)NC[C@@H](O)COc1ccc(CC(N)=O)cc1", "z-score": -0.0401}, {"compound": "CN1CCCC(CC2c3ccccc3Sc3ccccc32)C1", "note": "(centres undefined)", "z-score": 0.0453}]}]}
